HTT ATP protect: protects HTT-Q103 PC12 cells, measured by ATP. AID 1471. PC12 HTT-Q103 induced, cytoprotection, ATP luminescence, 40 h. actives 0.14% (n = 230,000). Potency, µM (titrated, usually from 56.4 µM), inactives show cytoprotection (ATP increase), actives largely listed as activators; note: potency is the fitted concentration of half-maximal effect; % of control where 0% means no effect; nearly all actives have a fitted effect of over 45% in size
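Readout: ATPlite luminescence (ATP level). Model: stable PC12, inducible Htt exon1 Q103-GFP. Inducer: tebufenozide, 100 nM final. Compounds: dose series. No G418 in medium.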
PNC inhibitor: blocks assembly of the perinucleolar compartment; PC3M PTB-GFP, PNC prevalence imaging, 16 h; hits give low values; activity change (PNC), negative = inhibition, % at 10 µM; actives 3.1% (n = 140,000); AID 2417;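 active = readout at or below -70, meaning at least 70% loss of cells showing the perinucleolar compartment, a nuclear body marking cancer cells; inconclusive = readout between -30 and a set limit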;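 note: plate controls were DMSO wells for no effect and camptothecin positive control wells for full effect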
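PC3M cells stably expressing PTB-GFP, 750–1000 cells/well, treated 16 h at 37 °C with compound (23 nl of library stock), in duplicate. After paraformaldehyde fixation and Hoechst stain, imaged at 20x; PNC prevalence scored by image analysis.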
ALDH1A1 block: inhibitors of human aldehyde dehydrogenase 1A1; actives 7.3% (n = 220,000); Purified ALDH1A1, NADH fluorescence, propionaldehyde substrate; Potency, µM (titrated, usually from 75.3 µM), without a hit: at the top dose activity, negative = inhibition, actives largely listed as inhibitors; P00352; active = well fitted inhibition curve with a large enough effect, not every such curve was filed as active; inconclusive = small, poorly fitted or top-dose-only effect, or another doubt; inactive = no such curve, though single readings can be large or run the other way;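 note: potency is the fitted concentration of half-maximal effect; plate controls were no enzyme wells and a reference inhibitor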
Target sequence (P00352 whole entry, looked up): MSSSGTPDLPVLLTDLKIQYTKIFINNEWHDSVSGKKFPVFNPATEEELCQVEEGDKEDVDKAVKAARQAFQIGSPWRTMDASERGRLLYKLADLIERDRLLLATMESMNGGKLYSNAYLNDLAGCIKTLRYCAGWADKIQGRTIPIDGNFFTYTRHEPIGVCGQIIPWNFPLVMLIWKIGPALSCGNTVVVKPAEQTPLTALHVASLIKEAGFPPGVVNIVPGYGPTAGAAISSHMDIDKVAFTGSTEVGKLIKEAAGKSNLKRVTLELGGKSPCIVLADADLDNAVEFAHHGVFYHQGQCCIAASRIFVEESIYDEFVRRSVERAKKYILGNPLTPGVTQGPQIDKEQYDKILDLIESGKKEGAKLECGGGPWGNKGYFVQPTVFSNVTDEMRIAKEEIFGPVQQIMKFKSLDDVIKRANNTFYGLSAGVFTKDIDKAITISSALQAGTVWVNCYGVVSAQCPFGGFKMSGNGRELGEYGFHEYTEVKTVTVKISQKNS
HTT aggregate: mutant huntingtin aggregation inhibition; PC12 HttQ103-GFP aggregates, Acumen cytometry, 40 h; Potency, µM (series often up to 46.1 µM), for the others: at the highest dose activity change, negative = inhibition, usual class: inhibitors; actives 1.1% (n = 220,000); note: potency is the fitted concentration of half-maximal effect; % is set by controls: 0 for no effect and ±100 for the full control effect; nearly all actives have a fitted effect of over 60% in size
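Compounds (qHTS titration) were added to PC12 cells expressing an ecdysone-driven HTT exon 1 Q103–GFP fusion after induction with 100 nM tebufenozide. Aggregate formation was measured as GFP objects in cell lysates.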
HPGD inh: inhibitors of human 15-hydroxyprostaglandin dehydrogenase (HPGD). P15428. purified HPGD, NADH fluorescence kinetic, PGE2 substrate. Potency, µM, without a hit: at the top dose activity change, negative = inhibition, hits mostly inhibitors. actives 4.3% (n = 150,000). AID 894; active = well fitted inhibition curve with a large enough effect, not every such curve was filed as active; inconclusive = small, poorly fitted or top-dose-only effect, or another doubt; inactive = no such curve, though single readings can be large or run the other way; note: potency is the fitted concentration of half-maximal effect; % is set by controls: 0 for no effect and ±100 for the full control effect
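20 nM HPGD preincubated 15 min at room temperature with compound in 50 mM Tris-HCl pH 8, 0.01% Tween 20. Started with 1 mM NAD+ and 30 uM prostaglandin E2; NADH fluorescence (360/450 nm) read 5 times over 30-s intervals, last minus first.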
GoLoco inh red: blocks human Gai1 binding to RGS12 GoLoco peptide, red readout. Potency, µM (titrated, usually from 61.6 µM), for the others: at the top dose activity, negative = inhibition, most hits filed as inhibitors. AID 880. P63096. Gai1:RGS12 GoLoco peptide FP, rhodamine, 10 min. actives 0.44% (n = 230,000); active = well fitted inhibition curve with a large enough effect, not every such curve was filed as active; inactive = no such curve, though single readings can be large or run the other way; note: potency is the fitted concentration of half-maximal effect; % is set by controls: 0 for no effect and ±100 for the full control effect; nearly all actives have a fitted effect of over 30% in size
Starred values were filed as active, the others as inactive; ? = inconclusive; · = not tested or not shown; [ ] = dose if it differs, or a comment. The list is not random: actives were taken first. Their share in the collection is about 11%. Unless noted, calls come from the whole dose curve; as a rule, active = well fitted curve in the direction sought with a large enough effect; inconclusive = small, poorly fitted or top-dose-only effect, or another doubt; inactive = no such curve, though single readings can be large; an effect the other way counts as inactive or inconclusive.

SMILES	HTT ATP protect	PNC inhibitor	ALDH1A1 block	HTT aggregate	HPGD inh	GoLoco inh red
CCC(C)c1ccccc1NC(=O)COC(=O)c1ccc(N2CCCC2)c([N+](=O)[O-])c1 (centres undefined)	23%[10 µM]	16	13µM*	5%	-27%	-12%
Cc1cc(C(=O)Nc2nc(-c3ccccn3)cs2)ccc1[N+](=O)[O-]	-136%	·	?	-21%	·	-6%
COc1ccc(Cn2cnc([N+](=O)[O-])c2)cc1[N+](=O)[O-]	-3%[10 µM]	·	?	-13%[9.22 µM]	·	9%
Cn1c(=O)[nH]c(=O)c2c1nc(N1CCCC1)n2CCCSc1nc2ccccc2o1	-8%	45	-3%	-5%	28µM*	1%
COc1cc(CN2CCN(c3cccc(C)c3C)CC2)cc(OC)c1O	-10%	25	-9%	21%	-9%	-6%
Cc1nn(CC#N)c(=O)n1-c1ccc(F)cc1	-2%	-2	7%	4%	-9%	-1%
CCN1C(=O)c2cccc3c(S(=O)(=O)Nc4ccncc4)ccc1c23	-14%	14	?	11%[9.22 µM]	?	2%
COC(=O)c1ccccc1S(=O)(=O)N(Cc1cc2ccc(OC)cc2[nH]c1=O)CC1CCCO1 (centres undefined)	-4%[10 µM]	-98*	2%	3.5µM*	-7%	11%
Cc1ccc(-n2ncc3c(NCc4cccnc4)ncnc32)c(C)c1	·	50	?	-8%	?	-3%
COc1ccc(CNC(=O)C(C)Sc2ccc(C)cc2)cc1 (centres undefined)	-34%	·	14µM*	-10%[9.22 µM]	·	3%
OCC1CCCN(Cc2cn(Cc3ccccc3)nc2-c2cc3ccccc3o2)C1 (centres undefined)	1%[10 µM]	·	?	-11%[9.22 µM]	·	6%
CCCNC(=O)c1nnsc1S(=O)(=O)c1ccc(Cl)cc1	-144%	·	20µM*	?	·	-5%
Cc1ccc(CN=C2NC(=O)C(CC(=O)NCCc3ccccc3)S2)cc1 (centres undefined)	11%[10 µM]	·	?	15%	·	10%
Nc1ncnc2c1ncn2[C@@H]1O[C@@H](C(=O)NC2CC2)[C@H](O)[C@@H]1O	-22%[1.9 µM]	·	·	·	·	·
COc1ccc(S(=O)(=O)N(C)c2ccc(OCC(=O)Nc3cc(C)on3)cc2)cc1	?	-97*	?	-1%	-2%	-2%
Nc1ccn([C@@H]2O[C@H](COC(=O)C34CC5CC(CC(C5)C3)C4)[C@@H](O)[C@@H]2O)c(=O)n1	-46%[10 µM]	·	-9%[13.5 µM]	·	-14%	-2%[14.2 µM]
Cc1c(C(=O)Nc2nc3ccccc3[nH]2)oc2ccccc12	9%[1.9 µM]	39	-6%	?	-21%	13µM*
O=C(COC(=O)/C=C/c1ccccc1)NCc1ccccc1Cl	1%[10 µM]	·	9%	3%	·	6%
CCOCC(=O)Nc1cc(S(=O)(=O)N2CCOCC2)ccc1N1CCCCC1	11%[10 µM]	·	2.8µM*	-14%	·	0%
COc1cc(C(=O)NCC(=O)OC(C)C(=O)Nc2ncc(Cl)cc2Cl)cc(OC)c1OC (centres undefined)	-12%	·	4%	-1%	·	18%
Brc1ccc2ncnc(NCc3ccco3)c2c1	-11%	-13	?	8.9µM*	?	10%
CCCN1CC=C2C(C#N)=C(N)C(C#N)(C#N)C(c3cccc(OC)c3OC)C2C1 (centres undefined)	23%[10 µM]	-95*	?	?	?	2%
CCOC(=O)C1=C(C)c2ccccc2N(S(=O)(=O)C(F)(F)F)C1C(=O)OCC (centres undefined)	-22%	·	13%	·	-2%	9%
Cc1occc(=O)c1OC(=O)Nc1ccc(Cl)c(Cl)c1	·	-113*	8%	?	-6%	10%
COc1ccc(C2CCCN2C(=S)Nc2ccc(C)cc2Cl)cc1OC (centres undefined)	-34%	·	?	-16%	·	-9%
Nc1ccccc1CCCC(=O)O	21%[10 µM]	·	9%[13.5 µM]	·	-6%	-4%[14.2 µM]
C(=N\Nc1nc2ccccc2[nH]1)/c1ccccn1	-199%	·	5%	7.1µM*	·	-4%
COc1cccc(NC(=O)CC2SC(=Nc3ccccc3)NC2=O)c1 (centres undefined)	19%	35	-11%	-9%[9.22 µM]	-11%	5%
CC(C)C[C@@H](CC(=O)N[C@H](CC(=O)N[C@@H]1CCNC[C@H]1C(=O)N[C@H](CC(=O)N[C@@H](CCC(=O)O)CC(=O)O)Cc1ccccc1)C(C)C)NC(=O)[C@@H]1CNCC[C@H]1N	-33%	·	2%	·	-3%	2%

High-throughput results: PubChem BioAssay, National Center for Advancing Translational Sciences (NCATS)
